# Bioassay records (PubChem)
# HP1b binding inh: HP1-beta chromodomain-methylated histone interaction inhibition | AlphaScreen HP1-beta / biotin-H3K9me3 peptide binding | 0.56% of 390,000 active | P83916 | Potency, µM (titrated, usually from 114 µM), hits mostly inhibitors | AID 540317; note: nearly all actives have a fitted effect of over 70% in size
# Target sequence (P83916 whole entry, looked up): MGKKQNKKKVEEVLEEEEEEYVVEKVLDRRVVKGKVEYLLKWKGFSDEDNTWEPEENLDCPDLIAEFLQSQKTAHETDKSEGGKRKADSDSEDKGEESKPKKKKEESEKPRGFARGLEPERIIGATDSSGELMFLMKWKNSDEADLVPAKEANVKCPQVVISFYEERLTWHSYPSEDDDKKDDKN
#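 HP1-beta protein (50 nM final) preincubated 30 min at room temperature with biotinylated H3(1-18)K9me3 peptide (50 nM) in PBS pH 7.4, 0.01% Tween-20, then compound added for 30 min. AlphaScreen streptavidin donor/nickel chelate acceptor beads (10 ug/mL final), 30 min dark, luminescence read.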
# JMJD2A Tudor: JMJD2A Tudor domain (human) inhibition; AID 504339; Potency, µM (doses to about 114 µM), most hits filed as inhibitors; O75164; AlphaScreen JMJD2A-Tudor / H3K4me3 peptide binding; 4.4% of 390,000 active; note: nearly all actives have a fitted effect of over 50% in size
# G9a block: G9a (human) methyltransferase inhibition; Q96KQ7; G9a H3K9 monomethylation, AlphaScreen, 2 h; Potency, µM (doses to about 102 µM), actives largely listed as inhibitors; 8.8% of 350,000 active; note: nearly all actives have a fitted effect of over 75% in size
# Target sequence (Q96KQ7 913-1193 limits assumed): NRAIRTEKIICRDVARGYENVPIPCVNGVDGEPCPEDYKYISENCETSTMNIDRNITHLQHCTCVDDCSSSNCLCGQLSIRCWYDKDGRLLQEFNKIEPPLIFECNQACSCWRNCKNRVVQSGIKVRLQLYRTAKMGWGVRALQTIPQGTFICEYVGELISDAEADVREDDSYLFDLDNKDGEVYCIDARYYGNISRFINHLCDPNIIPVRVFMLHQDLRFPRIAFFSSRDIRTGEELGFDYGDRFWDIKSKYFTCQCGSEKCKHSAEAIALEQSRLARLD
#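 Using a bead-based AlphaScreen, monomethylated H3K9 product from 2 h room-temperature reactions (G9a 20 nM, peptide 500 nM, SAM 20 uM) was detected with 0.5 ug/mL rabbit anti-H3K9me1 antibody.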
# PLK1 PBD block: blocks phosphopeptide binding to human PLK1 polo-box domain; P53350; Plk1 PBD binding of FITC phosphopeptide, fluorescence polarization; Potency, µM, most hits filed as inhibitors; 2.8% of 360,000 active; AID 720504; note: series mostly up to about 57 µM; nearly all actives have a fitted effect of over 65% in size
# 12-LOX inh: ALOX12 (human) lipoxygenase inhibition. purified 12hLO, xylenol orange hydroperoxide absorbance. 1.1% of 580,000 active. AID 1671190. Potency, µM (top dose mostly 108 µM), most hits filed as inhibitors. P18054
#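 Purified human 12hLO at 150 nM in 25 mM Hepes, 0.01% Triton X-100, pH 7.0, preincubated 15 min at room temperature with compound. Reaction started with 40 uM arachidonic acid, 30 min at room temperature. Hydroperoxide measured by Fe-xylenol orange, 573/405 nm absorbance ratio.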
# BAZ2B block: blocks human BAZ2B; Q9UIF8; AlphaScreen BAZ2B-H3K14Ac peptide displacement; Potency, µM (titrated, usually from 114 µM), actives largely listed as inhibitors; 4.4% of 360,000 active; note: nearly all actives have a fitted effect of over 60% in size
#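 Protein-peptide AlphaScreen: BAZ2B 50 nM, b-H3K14Ac 50 nM, 1x PBS pH 7.4 + 0.01% Tween-20. Preincubation 30 min RT; cpd 30 min RT (top 110 uM); beads 20 min RT, light-protected.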
# Numbers stand for hits; i = inactive; ? = inconclusive; nt = no result given; [ ] = another dose, or the depositor's remark. Most compounds without a hit are left out; they make up all but 9% or so of the library. Calls come from the whole dose curve; as a rule, active = well fitted curve in the direction sought with a large enough effect; inconclusive = small, poorly fitted or top-dose-only effect, or another doubt; inactive = no such curve, though single readings can be large; an effect the other way counts as inactive or inconclusive.
SMILES,HP1b binding inh,JMJD2A Tudor,G9a block,PLK1 PBD block,12-LOX inh,BAZ2B block
O=C(CN1CCOCC1)Nc1ccc(Cl)cc1,i,i,i[0.501 µM],i,?,i
FC(F)(F)c1cnc(Sc2ncc(C(F)(F)F)cc2Cl)c(Cl)c1,nt,nt,nt,nt,i,nt
CC1(C)CC(=O)C(C(C2=C(O)CC(C)(C)CC2=O)c2cc(Cl)cc(Cl)c2O)C(=O)C1 (configuration not stated),nt,nt,nt,nt,i,nt
COc1ccccc1NC(=O)CN1CCN(Cc2ccccc2)CC1,i,i,i[12.7 µM],i,i,i
O=c1cc[nH]c2cc(C(F)(F)F)ccc12,i,i,i[0.501 µM],i,i,?
CC[C@@]1(C(=O)OC)N[C@H](CN(C)S(=O)(=O)c2ccc(-c3ccccc3)cc2)[C@@H]2C(=O)N(C)C(=O)[C@@H]21,i,i,nt,i,?,nt
COc1ccc(CN2C(=O)C(CC(=O)NCCN3CCOCC3)CC(C(=O)N(C)C)=C2C)cc1 (configuration not stated),nt,nt,nt,i,i,nt
CCOC(=O)CC(NC(=O)c1cc2cc(Cl)cc(Cl)c2oc1=O)c1ccc(OC)cc1 (configuration not stated),nt,nt,nt,nt,i,nt
CCOc1cc(/C=C(\C#N)C(=O)C(C)(C)C)ccc1OCc1ccccc1Cl,nt,nt,nt,nt,i,nt
O=C1OC2(CCCC2)OC(=O)C1=Cc1c[nH]c2ccccc12,i,89µM,nt,?,i,i
CCCCn1c(SCC(=O)NCc2ccco2)nc2ccccc2c1=O,i,i,i,i,i,i
Cc1cccc(OCC(=O)Nc2ccccc2N2CCCCC2)c1C,i,i,i,i,i,i
Cc1cccc(COc2ccc(/C=N/NC(=O)c3nnn(-c4nonc4N)c3C)cc2)c1,i,?,i,21µM,i,i
CN(C)S(=O)(=O)c1cccc(NC(=O)CNCc2ccccn2)c1,i,28µM,nt,i,i,20µM
O=C(Oc1ccccc1O)c1cccc2ccccc12,nt,nt,45µM,nt,i,i
CCNC(=O)N(CCOC)CC1CCCN(C2Cc3ccccc3C2)C1 (configuration not stated),i,i,i[0.501 µM],i,i,i
COc1cc(C(=O)O)nc2ccccc12,i,13µM,i[2.33 µM],i,?,40µM
CCOC(=O)c1c(NC(=O)/C=C\C(=O)O)sc(C)c1-c1ccccc1,i,?,?,21µM,i,i
Cc1ccc(C(=O)OC2=C(C(=O)c3ccccc3)N(C)S(=O)(=O)c3ccccc32)cc1,i,?,?,nt,i,i
CCC(C)NCCOCCOc1cc(C)c(Cl)c(C)c1 (configuration not stated),?,3.98µM,?,i,?,79.4µM
O=C(COc1cccc(Br)c1)N/N=C1\CCSC1,i,71µM,i,21µM,i,i
O=C(O)C(c1ccccc1)N1C(=O)/C(=C/c2cccs2)SC1=S (configuration not stated),i,4µM,nt,?,?,i
CCOC(=O)CC(C)(C)/C(C)=N/Nc1ccc([N+](=O)[O-])cc1[N+](=O)[O-],14µM,?,8.9µM,i,i,7.1µM
CCOC(=O)c1[nH]c(C)c(C(=O)OC)c1C,i,i,i,i,i,i
Cn1c(=O)c2c(nc(CN3CCN(c4ccccc4F)CC3)n2Cc2ccccc2F)n(C)c1=O,i,i,i,nt,i,nt
SMILES,HP1b binding inh,JMJD2A Tudor,G9a block,PLK1 PBD block,12-LOX inh,BAZ2B block
CC(C)CCN1C(=O)c2cccc3c(N)ccc(c23)C1=O,i,i,nt,5.3µM,i,nt
CCOC(=O)c1c(-c2ccco2)csc1NC(=O)COC(=O)c1cnccn1,?,?,8.9µM,i,?,i
Fc1ccc(Br)cc1/C=N/Nc1c(Cl)cc(Cl)cc1Cl,nt,nt,nt,nt,17.8µM,nt
COc1ccc2ccccc2c1C(O)c1nccn1C (configuration not stated),i,i,i,24µM,i,nt
O=C(NCc1cccs1)c1ccc(Cn2c(SCc3ccc(F)cc3)nc3cccnc32)cc1,i,i,i,nt,i,i
S=c1[nH]nc(Cc2cccc3ccccc23)o1,i,79µM,2.2µM,i,?,i
CCOC(=O)C1=C(O)/C(=C\c2ccc(CNC(=O)C(=O)Nc3ccc(C)c(C)c3)o2)N=C1C,nt,nt,44.7µM,nt,nt,i
Cc1cccc(CN2CCC(C(=O)Nc3ccc(Oc4cccnc4)cc3)CC2)c1,i,i,nt,i,i,i
COc1cc(Br)cc(CN2CCN(c3ncccn3)CC2)c1O,i,i,?,i,?,i
